Source: PubChem BioAssay (Tox21)
Where “and” joins values, the source holds several entries; their conditions need not be identical. Equal entries are not always repeated. Results filed as inconclusive are left out. Values without a mark were called inactive. Calls of active or inactive are those of the source. The call rests on the fitted dose curve; in most records, active means well fitted cell-killing curve with a large enough effect in the repeat runs; inconclusive means weak or mixed curves; inactive means no such curve, though single readings can be large or run the other way.

Experiment: qHTS assay to identify small molecule antagonists of the peroxisome proliferator-activated receptor delta (PPARd) signaling pathway - cell viability counter screen (AID 743213); further: nearly all actives have a fitted effect of over 50% in size
Settings: PPARd-bla HEK293H viability, CellTiter-Glo luminescence, 17 h; series mostly up to 62 µM; viability change, negative = cytotoxic: at the top concentration
Description: U.S. Tox21 Program National Center for Advancing Translational Sciences [NCATS] NIH Chemical Genomics Center [NCGC] U.S. Environmental Protection Agency [EPA] National Institutes of Environmental Health Sciences [NIEHS] National Toxicology Program [NTP] U.S. Food and Drug Administration [FDA] Tox21 Assay Overview: The peroxisome proliferator-activated receptors (PPARs) are lipid-activated transcription factors of the nuclear receptor superfamily with three distinct subtypes namely PPAR alpha, PPAR delta (PPARd) and PPAR gamma. All these subtypes heterodimerizes with Retinoid X receptor (RXR) and have different physiological functions. […] To identify the compounds that inhibit PPAR-delta signaling, GeneBLAzer PPAR delta UAS-bla HEK293H cell line (Invitrogen, Carlsbad, CA, USA) containing a beta-lactamase reporter gene under the control of an Upstream Activator Sequence (UAS) was used to screen the Tox21 compound library. The cytotoxicity of the Tox21 compound library against the PPARd-bla cell line was tested in parallel by measuring the cell viability using CellTiter-Glo assay (Promega, Madison, WI) in the same wells.
Tox21 Assay Protocol Summary: PPARd-bla cells were dispensed at 3000 cells/5uL/well in 1536-well black wall/clear bottom plates using a Multidrop Combi (Thermo Fisher Scientific, Waltham, MA) dispenser. After the assay plates were incubated at 37 C and 5% CO2 for 5 h, 23 nL of compounds dissolved in DMSO, positive controls or DMSO only was transferred to the assay plate by a Pintool station (Kalypsys, San Diego, CA), followed by addition of 1ul L165041 (300 nM, final concentration in the wells). The assay plates were incubated at 37 C for 17 h, and then 1 uL of LiveBLAzerTM B/G FRET substrate was added using a Bioraptr Flying Reagent Dispenser (FRD) workstation (Beckman Coulter, Indianapolis, IN, USA). The assay plates were incubated at room temperature for 2 h and fluorescence intensity was measured by an Envision plate reader (PerkinElmer, Shelton, CT). For cell viability readout that measures cytotoxicity, 3 ul/well of CellTiter-Glo reagent was added into the assay plates using a Bioraptr FRD. After 30 min incubation at room temperature, the luminescence intensity in the plates was measured using a ViewLux plate reader (PerkinElmer).
On the % scale 0 is the no-effect control and ±100 the full control effect; potency means the concentration at half of the fitted maximal effect.

Q: Which “viability change, negative = cytotoxic” value does the source give for C/C=C/C=C/COC(=O)C(C)C here?
A: 10.6%

Q: Which “viability change, negative = cytotoxic” value does the source give for Cc1cccc(C(=O)O)c1O here?
A: -0.35%

Q: Which “viability change, negative = cytotoxic” value does the source give for C=CCn1c(=O)n(CC=C)c(=O)n(CC=C)c1=O here?
A: 13.9%

Q: Which “viability change, negative = cytotoxic” value does the source give for C#Cc1ccc(-c2ccccc2F)cc1 here?
A: -8.91%

Q: With NC(=S)NC(N)=S as the compound, how does the “viability change, negative = cytotoxic” value read?
A: -18.9%

Q: For CC(C)(c1cc(Br)c(OCC(Br)CBr)c(Br)c1)c1cc(Br)c(OCC(Br)CBr)c(Br)c1 (stereo not given), which “viability change, negative = cytotoxic” value is on record?
A: -23.5%

Q: For OC[C@@H](O)[C@@H](O)CO, which “viability change, negative = cytotoxic” value is on record?
A: -6.86%

Q: With Fc1ccc(C(c2ccc(F)cc2)N2CCNCC2)cc1 as the compound, how does the Potency read?
A: 15 µM (active)

Q: For COC1=C(OC)C(=O)C(CCCCCCCCCCO)=C(C)C1=O, which “viability change, negative = cytotoxic” value is on record?
A: 0.176%

Q: For C#C[C@]1(O)CC[C@H]2[C@@H]3[C@H](C)CC4=C(CCC(=O)C4)[C@H]3CC[C@@]21C, which “viability change, negative = cytotoxic” value is on record?
A: 13.1%

Q: With CCCCCc1ccc(Cl)cc1 as the compound, how does the “viability change, negative = cytotoxic” value read?
A: 0.268%

Q: Which “viability change, negative = cytotoxic” value does the source give for COC(=O)c1ccccc1C here?
A: 8.31%

Q: With Cc1nc2n(c(=O)c1CCN1CCC(c3noc4cc(F)ccc34)CC1)CCCC2 as the compound, how does the “viability change, negative = cytotoxic” value read?
A: 1.09%

Q: With COc1cc(S(=O)(=O)O)c(C)cc1N=Nc1c(O)ccc2cc(S(=O)(=O)O)ccc12 as the compound, how does the “viability change, negative = cytotoxic” value read?
A: -8.41%

Q: For CCCCCCOC(=O)C(C)CC (stereo not given), which “viability change, negative = cytotoxic” value is on record?
A: 3.74%

Q: With CCCCN(CCCC)CC(O)c1cc(Cl)cc2c1-c1ccc(Cl)cc1/C2=C/c1ccc(Cl)cc1 (stereo not given) as the compound, how does the Potency read?
A: 29.8 µM (active)

Q: For O=C(O)c1cc(=O)c2ccccc2o1, which “viability change, negative = cytotoxic” value is on record?
A: -5.23%

Q: Which “viability change, negative = cytotoxic” value does the source give for Cc1cc(C(C)(C)C)c(O)c(C)c1Cn1c(=O)n(Cc2c(C)cc(C(C)(C)C)c(O)c2C)c(=O)n(Cc2c(C)cc(C(C)(C)C)c(O)c2C)c1=O here?
A: -4.53%

Q: With Clc1nnc(Cl)c2ccccc12 as the compound, how does the “viability change, negative = cytotoxic” value read?
A: 1.78%

Q: For ClCCl, which “viability change, negative = cytotoxic” value is on record?
A: 19.1%

Q: With CNc1ccc([N+](=O)[O-])cc1 as the compound, how does the “viability change, negative = cytotoxic” value read?
A: 2.59%

Q: Which “viability change, negative = cytotoxic” value does the source give for O=[N+]([O-])c1cccc(C(F)(F)F)c1 here?
A: 5.7% [at 80.4 µM]

Q: With FC(F)(F)c1cccc(Cl)c1 as the compound, how does the “viability change, negative = cytotoxic” value read?
A: 10.1%

Q: Which “viability change, negative = cytotoxic” value does the source give for Cc1c(C)c2c(c(C)c1OC(=O)c1cccnc1)CC[C@@](C)(CCC[C@H](C)CCC[C@H](C)CCCC(C)C)O2 here?
A: -11.9%

Q: For CCCc1ccc(OCC(=O)N2CCN(C(=O)COc3ccc(CCC)cc3OC)CC2)c(OC)c1, which “viability change, negative = cytotoxic” value is on record?
A: 0.826%

Q: For CCCCCCC1CCCC(=O)O1 (stereo not given), which “viability change, negative = cytotoxic” value is on record?
A: -2.25%

Q: With CCn1c2ccccc2c2cc([N+](=O)[O-])ccc21 as the compound, how does the “viability change, negative = cytotoxic” value read?
A: -0.119%

Q: For C=CCCC(=O)/C=C/C1C(C)=CCCC1(C)C (stereo not given), which “viability change, negative = cytotoxic” value is on record?
A: 5.39%

Q: For O=C(Nc1ccc2c(O)c(N=Nc3ccc(N=Nc4ccc(S(=O)(=O)O)cc4)cc3)c(S(=O)(=O)O)cc2c1)c1ccccc1, which “viability change, negative = cytotoxic” value is on record?
A: -17.5%

Q: For COC(=O)Nc1nc2ccc(C(=O)c3ccccc3)cc2[nH]1, which “viability change, negative = cytotoxic” value is on record?
A: -3.5%

Q: For O=C(/C=C/c1ccccc1)OC/C=C/c1ccccc1, which “viability change, negative = cytotoxic” value is on record?
A: 14.4%

Q: For O=C1CCc2cc(OCCCCc3nnnn3C3CCCCC3)ccc2N1, which “viability change, negative = cytotoxic” value is on record?
A: 19.6%

Q: Which Potency does the source give for O=C(O)O here?
A: 2.37 µM (active)

Q: For C=C(C)C(=O)OCCCCCCCCCC, which Potency is on record?
A: 39.2 µM (active)

Q: For CCN1C(=O)c2ccccc2C1Nc1ccc(OCCN2CCCCC2)cc1 (stereo not given), which “viability change, negative = cytotoxic” value is on record?
A: -2.85%

Q: With CC[N+](CC)(CC)CCOc1ccc(/C=C/c2ccccc2)cc1 as the compound, how does the “viability change, negative = cytotoxic” value read?
A: -21.3%

Q: For CC1(C)CCC[C@]2(C)[C@H]3CCO[C@]3(C)CC[C@@H]12, which “viability change, negative = cytotoxic” value is on record?
A: 10.7%

Q: Which Potency does the source give for CCCCCCCCCCCCCCCC[N+](C)(C)CC here?
A: 17.4 µM (active) and 21.1 µM (active)

Q: With CNC(=O)c1ccccc1Sc1ccc2c(/C=C/c3ccccn3)n[nH]c2c1 as the compound, how does the Potency read?
A: 18.8 µM (active)

Q: For CCC(=O)C(=O)CC, which “viability change, negative = cytotoxic” value is on record?
A: -6.31% [at 80.4 µM]
